Measured values as given in PubChem BioAssay AID1159580 (chemical genetic matrix, 2015).
In all, about 5,500 compounds went through this assay and about 2,000 (36%) were called active. Inconclusive results (about 18%) are left out. Cut-off read from the data, not from the text of the source: active = normalized growth mostly below about 0.91 (no sharp cut-off); inconclusive = no clear call, values can overlap the other calls; inactive = mostly above about 0.92. Some of the results follow.

Assay: chemical genetic growth profiling, strain panel (AID 1159580);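 note: tested at 20 µM; growth read once vehicle control cultures reached saturation at 30 °C; 1 = growth at the plate median or of vehicle wells; lower values mean less growth of the strain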
Details: S. cerevisiae deletion strains, growth OD

Measured: normalized growth

CC(=O)[C@]1(O)Cc2c(O)c3c(c(O)c2[C@@H](O[C@H]2C[C@H](N)[C@H](O)[C@H](C)O2)C1)C(=O)c1ccccc1C3=O
active: locus YAL040C, strain CLN3, active compounds read low 0.208 | locus YCL061C, strain MRC1 (second series), active compounds read low 0.0781 | locus YDR150W, strain NUM1, active compounds read low 0.0885 | locus YDR363W, strain ESC2, active compounds read low 0.478 | locus YER002W, strain NOP16, active compounds read low 0.193 | locus YGR229C, strain SMI1, active compounds read low 0.0661 | locus YJR075W, strain HOC1, active compounds read low 0.0942 | locus YMR263W, strain SAP30, active compounds read low 0.785 | locus YNL128W, strain TEP1, active compounds read low 0.18 | locus YNL153C, strain GIM3, active compounds read low 0.59 | locus YNL175C, strain NOP13, active compounds read low 0.178 | locus YNL197C, strain WHI3, active compounds read low 0.183 | locus YNL224C, strain SQS1, active compounds read low 0.165 | locus YOR083W, strain WHI5 (second series), active compounds read low 0.178 | locus YPL055C, strain LGE1, active compounds read low 0.0958 | locus YPL241C, strain CIN2, active compounds read low 0.0639

COc1cccc2c1C(=O)c1c(O)c3c(c(O)c1C2=O)C[C@@](O)(C(C)=O)C[C@@H]3O[C@H]1C[C@H](N)[C@H](O)[C@H](C)O1
active: locus YAL021C, strain ccr4, active compounds read low 0.872 | locus YBR009C, strain hhf1, active compounds read low 0.894 | locus YDR159W, strain sac3, active compounds read low 0.836 | locus YER015W, strain faa2, active compounds read low 0.914 | locus YER155C, strain BEM2 (second series), active compounds read low 0.802 | locus YGL240W, strain doc1, active compounds read low 0.621 | locus YGL253W, strain hxk2, active compounds read low 0.907 | locus YJL115W, strain asf1, active compounds read low 0.885 | locus YJL129C, strain trk1, active compounds read low 0.53 | locus YJL166W, strain qcr8, active compounds read low 0.827 | locus YLR320W, strain mms22, active compounds read low 0.727 | locus YMR205C, strain PFK2, active compounds read low 0.873 | locus YNL071W, strain lat1, active compounds read low 0.848 | locus YNL248C, strain rpa49, active compounds read low 0.706 | locus YPL078C, strain atp4, active compounds read low 0.891
inactive: locus YAL026C, strain drs2, active compounds read low 0.959 | locus YAL030W, strain snc1, active compounds read low 0.946 | locus YBL061C, strain skt5, active compounds read low 0.953 | locus YBR023C, strain chs3, active compounds read low 0.953 | locus YBR231C, strain swc5, active compounds read low 0.913 | locus YBR279W, strain paf1, active compounds read low 0.968 | locus YCL011C, strain gbp2, active compounds read low 0.969 | locus YCL016C, strain dcc1, active compounds read low 1 | locus YCL069W, strain vba3, active compounds read low 0.966 | locus YCR088W, strain abp1, active compounds read low 0.981 | locus YDL005C, strain med2, active compounds read low 0.962 | locus YDL040C, strain nat1, active compounds read low 0.941 | locus YDR001C, strain nth1, active compounds read low 0.958 | locus YDR069C, strain doa4, active compounds read low 0.922 | locus YDR137W, strain rgp1, active compounds read low 0.956 | locus YDR195W, strain ref2 0.983 | locus YDR297W, strain sur2, active compounds read low 0.967 | locus YDR334W, strain swr1, active compounds read low 0.903 | locus YDR335W, strain msn5, active compounds read low 0.987 | locus YDR392W, strain spt3, active compounds read low 0.976 | locus YEL003W, strain gim4, active compounds read low 0.989 | locus YEL037C, strain rad23, active compounds read low 0.974 | locus YEL061C, strain CIN8 (second series), active compounds read low 0.951 | locus YER016W, strain bim1, active compounds read low 0.993 | locus YER111C, strain swi4, active compounds read low 0.991 | locus YFR010W, strain ubp6, active compounds read low 0.91 | locus YGL167C, strain pmr1, active compounds read low 0.986 | locus YGL173C, strain kem1, active compounds read low 0.97 | locus YGL227W, strain vid30, active compounds read low 0.941 | locus YHR013C, strain ard1, active compounds read low 0.933 | locus YHR027C, strain rpn1, active compounds read low 0.94 | locus YHR030C, strain SLT2, active compounds read low 0.994 | locus YHR079C, strain IRE1, active compounds read low 0.989 | locus YHR142W, strain chs7, active compounds read low 0.956 | locus YJL092W, strain hpr5, active compounds read low 0.975 | locus YJL095W, strain BCK1 (second series), active compounds read low 0.977 | locus YJL095W, strain BCK1, active compounds read low 1.01 | locus YJL154C, strain vps35, active compounds read low 0.957 | locus YJL164C, strain tpk1, active compounds read low 0.97 | locus YJR066W, strain TOR1, active compounds read low 0.954 | locus YKL160W, strain elf1, active compounds read low 0.963 | locus YKR026C, strain gcn3, active compounds read low 0.971 | locus YKR091W, strain srl3, active compounds read low 0.971 | locus YLL001W, strain dnm1, active compounds read low 0.981 | locus YLL026W, active compounds read low 0.986 | locus YLL041C, strain sdh2, active compounds read low 0.971 | locus YLR027C, strain aat2, active compounds read low 0.976 | locus YLR113W, strain HOG1, active compounds read low 1.01 | locus YLR221C, strain rsa3, active compounds read low 0.977 | locus YLR258W, strain gsy2, active compounds read low 0.991 | locus YLR262C, strain YPT6 (second series), active compounds read low 0.919 | locus YLR342W, strain FKS1, active compounds read low 0.967 | locus YLR357W, strain rsc2, active compounds read low 0.917 | locus YLR370C, strain arc18, active compounds read low 0.97 | locus YLR384C, strain iki3, active compounds read low 0.966 | locus YML120C, strain ndi1, active compounds read low 0.959 | locus YMR058W, strain fet3, active compounds read low 0.922 | locus YMR125W, strain sto1, active compounds read low 0.966 | locus YMR129W, active compounds read low 0.978 | locus YMR231W, strain pep5, active compounds read low 0.968 | locus YNL183C, strain NPR1, active compounds read low 0.971 | locus YNL209W, strain ssb2, active compounds read low 0.945 | locus YNL322C, strain KRE1 (second series), active compounds read low 0.975 | locus YNR049C, strain mso1, active compounds read low 0.965 | locus YOR001W, strain rrp6, active compounds read low 0.96 | locus YOR070C, strain gyp1, active compounds read low 0.977 | locus YOR080W, strain dia2, active compounds read low 0.951 | locus YOR083W, strain WHI5, active compounds read low 0.972 | locus YOR106W, strain vam3, active compounds read low 0.911 | locus YOR231W, strain MKK1, active compounds read low 1.01 | locus YOR265W, strain rbl2, active compounds read low 0.949 | locus YOR270C, strain vph1, active compounds read low 0.919 | locus YOR290C, strain snf2, active compounds read low 0.995 | locus YPL051W, strain arl3, active compounds read low 0.958 | locus YPL106C, strain sse1, active compounds read low 1.1 | locus YPL240C, strain hsp82, active compounds read low 0.98 | locus YPL256C, strain CLN2, active compounds read low 0.987
